Some test systems named below: NCI-H23 lung; NCI-H226 lung; NCI-H322M lung; HOP-62 NSCLC; NCI-H460 lung; HOP-92 NSCLC; NCI-H522 lung; 786-0 renal; COLO 205 colon; DU-145 prostate; MALME-3M melanoma; MDA-MB-231 breast; RXF 393 renal; SF-268 CNS; SF-295 CNS; SF-539 CNS; UACC-257 melanoma; M14 melanoma.
What all share (assay): NCI-60 one-dose screen, 48 h (100 = growth as untreated, 0 = no growth, -100 = all killed)
Another assay relates to A549/ATCC NSCLC. Conditions: 10 µM unless noted.
A further assay concerns K-562 leukemia. Particulars: 10 µM unless noted.

The structures appear in SMILES notation. Compounds without any hit were thinned out: in the full panel of roughly 83,000, 20% have a hit.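 Step 1: grow cells in 96-well plates. Step 2: add test compound at a single concentration. Step 3: incubate 48 h. Step 4: record percent growth.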 Values without a mark were called inactive. Calls of active or inactive are those of the source. Rule for the calls: active = growth percent below 10; inactive = the rest.

Regarding `CC/C(=C(/c1ccc(O)cc1)c1ccc(OCCN(C)C(=O)COCCOCCNC(=O)Cc2ccc3c(c2)CN([C@@H]2CCC(=O)NC2=O)C3=O)cc1)c1ccccc1`, the growth in the assay on NCI-H23 lung (1 µM) was 101%; in the assay with NCI-H23 lung (10 µM), 97.4%; with NCI-H226 lung (1 µM), 93.8%; in the assay on NCI-H226 lung (10 µM), 39.9%; in the assay on NCI-H322M lung (1 µM), 93.9%; in the assay with NCI-H322M lung (10 µM), 64.1%. Moreover, the growth with HOP-62 NSCLC (1 µM) is 91.6%; in the assay on HOP-62 NSCLC (10 µM) it was 38.8%; in the assay with NCI-H460 lung (1 µM), 125%; in the assay with NCI-H460 lung (10 µM), 110%; with HOP-92 NSCLC (1 µM), 15.5%; with HOP-92 NSCLC (10 µM), 12.7%. Besides, the growth in the assay on NCI-H522 lung (1 µM) was 93.6%; in the assay with NCI-H522 lung (10 µM), 88.1%; in the assay on 786-0 renal (1 µM), 96%; with 786-0 renal (10 µM), 80.7%; in the assay on COLO 205 colon (1 µM) it was 96.4%; in the assay with COLO 205 colon (10 µM), 31.2%. In addition, the growth with DU-145 prostate (1 µM) was 104%; in the assay with DU-145 prostate (10 µM), 105%; in the assay with MALME-3M melanoma (1 µM), 51.4%; in the assay on MALME-3M melanoma (10 µM) it was 1.5% (active); in the assay with MDA-MB-231 breast (1 µM), 9.31% (active); in the assay on MDA-MB-231 breast (10 µM), -22.2% (active). The growth was 97.4% with RXF 393 renal (1 µM); 99.2% with RXF 393 renal (10 µM); 96.2% in the assay with SF-268 CNS (1 µM); 61.3% in the assay on SF-268 CNS (10 µM); 101% with SF-295 CNS (1 µM); 94.7% in the assay with SF-295 CNS (10 µM). Besides, the growth in the assay with SF-539 CNS (1 µM) was 80.7%; in the assay on SF-539 CNS (10 µM) it was 65.3%; with UACC-257 melanoma (1 µM), 101%; in the assay with UACC-257 melanoma (10 µM) it was 99.8%; in the assay with M14 melanoma (1 µM), 92.8%; in the assay on M14 melanoma (10 µM), 65.4%.

In the case of `CN(C(=O)CN1C(=O)/C(=C/c2ccco2)SC1=S)C1CCS(=O)(=O)C1` (stereo not drawn), the growth with NCI-H23 lung (10 µM unless noted) was 100%; in the assay on NCI-H226 lung (10 µM unless noted), 100%; in the assay on NCI-H322M lung (10 µM unless noted) it was 99.3%; with HOP-62 NSCLC (10 µM unless noted) it was 123%; in the assay with NCI-H460 lung (10 µM unless noted), 95.5%; in the assay with HOP-92 NSCLC (10 µM unless noted), 102%. The growth in the assay on NCI-H522 lung (10 µM unless noted) is 15.4%; in the assay with A549/ATCC NSCLC, 102%; in the assay on 786-0 renal (10 µM unless noted), 93.4%; in the assay on COLO 205 colon (10 µM unless noted) it was 119%; with DU-145 prostate (10 µM unless noted), 103%; with K-562 leukemia, 85.1%. Further, the growth with MALME-3M melanoma (10 µM unless noted) is 97.1%; with MDA-MB-231 breast (10 µM unless noted), 108%; in the assay on RXF 393 renal (10 µM unless noted), 108%; with SF-268 CNS (10 µM unless noted), 93.9%; with SF-295 CNS (10 µM unless noted) it was 104%; in the assay with SF-539 CNS (10 µM unless noted), 104%. For the same compound, in the assay on UACC-257 melanoma (10 µM unless noted), the growth is 96.4%.

For the compound `COC(=O)c1cc(C(=O)C(C)(C)C)n2c3ccccc3c3ccccc3c12`, the growth in the assay on NCI-H23 lung (10 µM unless noted) is 92.4%; in the assay with NCI-H226 lung (10 µM unless noted), 100%; in the assay on NCI-H322M lung (10 µM unless noted), 102%; in the assay on HOP-62 NSCLC (10 µM unless noted), 132%; with NCI-H460 lung (10 µM unless noted) it was 106%; with HOP-92 NSCLC (10 µM unless noted), 63.2%. The growth in the assay on NCI-H522 lung (10 µM unless noted) is 103%; in the assay on A549/ATCC NSCLC, 115%; in the assay with 786-0 renal (10 µM unless noted), 93%; in the assay on COLO 205 colon (10 µM unless noted), 112%; with DU-145 prostate (10 µM unless noted), 97.4%; in the assay on K-562 leukemia, 77.1%. Besides, the growth in the assay with MALME-3M melanoma (10 µM unless noted) is 109%; with MDA-MB-231 breast (10 µM unless noted) it was 79.4%; with RXF 393 renal (10 µM unless noted) it was 91.3%; in the assay on SF-268 CNS (10 µM unless noted) it was 103%; in the assay on SF-295 CNS (10 µM unless noted), 93.5%; in the assay on SF-539 CNS (10 µM unless noted), 96.7%. Besides, in the assay on UACC-257 melanoma (10 µM unless noted), the growth was 117%.

Turning to `COc1ccc(NC(=O)NN2C(=O)c3ccccc3N(C)C2c2ccc(OC)cc2)cc1` (stereo not drawn), the growth in the assay with NCI-H23 lung (10 µM unless noted) was 100%; with NCI-H226 lung (10 µM unless noted), 106%; in the assay on NCI-H322M lung (10 µM unless noted), 95.8%; with HOP-62 NSCLC (10 µM unless noted), 97.8%; with NCI-H460 lung (10 µM unless noted), 109%; in the assay on HOP-92 NSCLC (10 µM unless noted) it was 102%. In addition, the growth is 93% with NCI-H522 lung (10 µM unless noted); 108% with A549/ATCC NSCLC; 65.8% with 786-0 renal (10 µM unless noted); 103% with COLO 205 colon (10 µM unless noted); 107% with DU-145 prostate (10 µM unless noted); 95.6% with K-562 leukemia. The growth in the assay with MALME-3M melanoma (10 µM unless noted) was 95%; in the assay with MDA-MB-231 breast (10 µM unless noted) it was 98.9%; in the assay with RXF 393 renal (10 µM unless noted), 112%; with SF-268 CNS (10 µM unless noted), 107%; in the assay with SF-295 CNS (10 µM unless noted), 101%; in the assay on SF-539 CNS (10 µM unless noted), 100%. Moreover, the growth with UACC-257 melanoma (10 µM unless noted) is 103%.

Take `Fc1ccc(N2CC(Cn3c(C(F)(F)F)cc4c(Cl)ncnc43)C2)c(F)c1`: the growth was -76% (active) in the assay with NCI-H23 lung (10 µM unless noted); 116% with NCI-H226 lung (10 µM unless noted); 45.7% with NCI-H322M lung (10 µM unless noted); 46.8% in the assay on HOP-62 NSCLC (10 µM unless noted); -72.9% (active) in the assay with NCI-H460 lung (10 µM unless noted); -7.85% (active) in the assay on HOP-92 NSCLC (10 µM unless noted). For the same compound, the growth with NCI-H522 lung (10 µM unless noted) is 9.73% (active); with A549/ATCC NSCLC it was 108%; in the assay with 786-0 renal (10 µM unless noted), 79.2%; with COLO 205 colon (10 µM unless noted), 65%; in the assay on DU-145 prostate (10 µM unless noted) it was -6.58% (active); in the assay on K-562 leukemia, -57% (active). Besides, the growth with MALME-3M melanoma (10 µM unless noted) is 89.7%; with MDA-MB-231 breast (10 µM unless noted), -81.9% (active); with RXF 393 renal (10 µM unless noted), -51.1% (active); in the assay with SF-268 CNS (10 µM unless noted), -42% (active); in the assay on SF-295 CNS (10 µM unless noted), 87.8%; in the assay with SF-539 CNS (10 µM unless noted) it was 50.2%. The growth with UACC-257 melanoma (10 µM unless noted) is 11.4%; in the assay on M14 melanoma (10 µM unless noted), -60.9% (active).

Take `CN1CCN(C(=O)Oc2cc3c(c4ccccc24)[C@H](CCl)CN3C(=O)c2cc3cc(OCCCN4CCC4)ccc3[nH]2)[C@@H]2CSSC[C@H]21`: the growth in the assay with NCI-H23 lung (10 µM unless noted) is -72% (active); in the assay with NCI-H226 lung (10 µM unless noted), -22.4% (active); in the assay with NCI-H322M lung (10 µM unless noted), 2.48% (active); in the assay on HOP-62 NSCLC (10 µM unless noted), -40.4% (active); in the assay with NCI-H460 lung (10 µM unless noted) it was -35.7% (active); in the assay on HOP-92 NSCLC (10 µM unless noted), -10% (active). Moreover, the growth with NCI-H522 lung (10 µM unless noted) is -51.7% (active); in the assay with A549/ATCC NSCLC, -2.8% (active); in the assay with 786-0 renal (10 µM unless noted) it was -89.1% (active); in the assay with COLO 205 colon (10 µM unless noted), -65.5% (active); in the assay with DU-145 prostate (10 µM unless noted), -31.6% (active); in the assay on K-562 leukemia, -4.46% (active). The growth in the assay with MALME-3M melanoma (10 µM unless noted) is -55.1% (active); in the assay with MDA-MB-231 breast (10 µM unless noted), -9.52% (active); in the assay with RXF 393 renal (10 µM unless noted), -71.1% (active); with SF-268 CNS (10 µM unless noted) it was -10.3% (active); with SF-295 CNS (10 µM unless noted), -7.45% (active); in the assay with SF-539 CNS (10 µM unless noted) it was -58.8% (active). For the same compound, the growth is -21% (active) in the assay with UACC-257 melanoma (10 µM unless noted) and -74.7% (active) in the assay with M14 melanoma (10 µM unless noted).

In the case of `NS(=O)(=O)c1ccc(N2N=C(c3ccc(NC(=O)Nc4ccccc4)cc3)CC2c2ccc(Br)cc2)cc1` (stereo not drawn), the growth in the assay with NCI-H23 lung (10 µM unless noted) is -95.2% (active); with NCI-H226 lung (10 µM unless noted), -84.2% (active); in the assay with NCI-H322M lung (10 µM unless noted), -87.3% (active); in the assay on HOP-62 NSCLC (10 µM unless noted), -70.3% (active); in the assay on NCI-H460 lung (10 µM unless noted), -83.9% (active); with HOP-92 NSCLC (10 µM unless noted) it was -87% (active). Besides, the growth in the assay on NCI-H522 lung (10 µM unless noted) was -79.7% (active); in the assay with A549/ATCC NSCLC, -57.7% (active); in the assay with 786-0 renal (10 µM unless noted), -85.7% (active); with COLO 205 colon (10 µM unless noted), -53.5% (active); in the assay with DU-145 prostate (10 µM unless noted), -7.86% (active); in the assay with K-562 leukemia, 16.7%. The growth in the assay with MALME-3M melanoma (10 µM unless noted) was -97.1% (active); in the assay with MDA-MB-231 breast (10 µM unless noted), -94.8% (active); in the assay on RXF 393 renal (10 µM unless noted), -96.4% (active); in the assay with SF-268 CNS (10 µM unless noted), -29.7% (active); with SF-295 CNS (10 µM unless noted), -64.9% (active); with SF-539 CNS (10 µM unless noted), -99.2% (active). The growth is -16.8% (active) in the assay on UACC-257 melanoma (10 µM unless noted) and -69.2% (active) in the assay on M14 melanoma (10 µM unless noted).
